Activity calls are given as the source filed them. The call rests on the fitted dose curve; in most records, active means well fitted curve in the direction sought with a large enough effect in the repeat runs; inconclusive means weak or mixed curves; inactive means flat fitted curve, though single readings scatter.
Assay: qHTS assay to test for compound auto fluorescence at 460 nm (blue) in HepG2 cell free culture (AID 720685)
Conditions: Cell-free culture medium, blue autofluorescence 405/460 nm; series mostly up to 91.3 µM; fluorescence, % of fluorescent control: at the top concentration
From the text: U.S. Tox21 Program National Center for Advancing Translational Sciences [NCATS] NIH Chemical Genomics Center [NCGC] U.S. Environmental Protection Agency [EPA] National Institutes of Environmental Health Sciences [NIEHS] National Toxicology Program [NTP] U.S. Food and Drug Administration [FDA] Tox21 Assay Overview: Compound auto fluorescence often interferes with screening of the compound library against various biological targets and signaling pathways. Some of these compounds may have fluorophoric properties. Such properties may interfere with the assay outputs resulting in false positives and/or negatives. To decrease such complications and ensure the compound activities are relevant in terms of biological response, the Tox21 10K compound library was screened for auto fluorescence. From the fluorophores used as reporter signals in our screening assays, the auto fluorescence equivalencies of compounds against three fluorophores have been evaluated: Triamterene, Fluorescein and Rose Bengal sodium for blue, green and red fluorescence, respectively. The fluorescence intensities were measured using Excitation/Emission wavelengths at 405/460nm, 485/535nm and 540/590nm for blue, green and red labels, respectively. This assay includes the blue fluorescence data.
Tox21 Assay Protocol Summary: 5 uL of culture medium (MEM containing 10% FBS) per well was dispensed into black wall/clear bottom 1536-well plates using a Multidrop Combi Dispenser (ThermoFisher Scientific, Waltham, MA). After 23 nL compound or DMSO vehicle was transferred into assay plate by a pintool work station (Kalypsys, San Diego, CA), fluorescence intensities in the assay plates were measured by an Envision (PerkinElmer, Shelton, CT) plate reader using three labels for measuring blue, green and red fluorescence at […] 460, 535 and 590nm respectively.
In the case of `O=CCCl`, the “fluorescence, % of fluorescent control” value was 0.0657% (inactive).
With `C=C(Cl)CSC(=S)N(CC)CC` the “fluorescence, % of fluorescent control” value was -0.0978% [at 95.7 µM] (inactive).
In the case of `CC1N=C(N)OC1c1ccccc1` (stereo not given), the “fluorescence, % of fluorescent control” value was -0.0006% (inactive).
For `CCNP(=S)(OC)O/C(C)=C/C(=O)OC(C)C` (stereo not given), the “fluorescence, % of fluorescent control” value was 0.584% (inactive).
With `CCN(CC)CCOC(=O)C(O)(c1ccccc1)c1ccccc1` the “fluorescence, % of fluorescent control” value was -0.0149% [at 46 µM] (inactive).
With `CCN(CCO)CCn1c(Cc2ccccc2)nc2c1c(=O)n(C)c(=O)n2C` the “fluorescence, % of fluorescent control” value was -0.0423% [at 46 µM] (inactive).
With `CCOC(=O)C(Cl)Cc1cc(-n2nc(C)n(C(F)F)c2=O)c(F)cc1Cl` (stereo not given) the “fluorescence, % of fluorescent control” value was -0.226% (inactive).
With `C[C@@H](N)[C@@H](O)c1ccccc1` the fluorescence, % of fluorescent control was -0.105% [at 18.6 µM] (inactive).
For `CCCCCCCCSC(=O)Oc1cc(Cl)nnc1-c1ccccc1`, the “fluorescence, % of fluorescent control” value was -0.0167% (inactive).
For `CC(C)NCC(O)c1ccc([N+](=O)[O-])cc1` (stereo not given), the “fluorescence, % of fluorescent control” value was 0.0093% [at 46 µM] (inactive).
In the case of `CCN(CC)C1CCCCC1`, the “fluorescence, % of fluorescent control” value was -0.0161% (inactive).
For `CCCOC(=O)Cc1ccc(OCC(=O)N(CC)CC)c(OC)c1`, the “fluorescence, % of fluorescent control” value was 0.0421% [at 46 µM] (inactive).
In the case of `c1ccc2c(c1)CCNC2`, the “fluorescence, % of fluorescent control” value was 0.0209% [at 95.7 µM] (inactive).
In the case of `CC(C)N(Cc1ccccc1)C(=O)C(C)(C)C`, the “fluorescence, % of fluorescent control” value was -0.0089% (inactive).
In the case of `CNC(=O)Oc1ccccc1C(C)C`, the “fluorescence, % of fluorescent control” value was -0.0478% (inactive).
With `CC(=NC#N)N(C)Cc1ccc(Cl)nc1` the “fluorescence, % of fluorescent control” value was 0.0003% (inactive).
With `c1cncc([C@@H]2CCCCN2)c1` the “fluorescence, % of fluorescent control” value was -0.0348% (inactive).
In the case of `C(COCC1CO1)OCC1CO1` (stereo not given), the “fluorescence, % of fluorescent control” value was -0.0698% (inactive).
In the case of `CN(C)CCc1c[nH]c2cccc(OP(=O)(O)O)c12`, the “fluorescence, % of fluorescent control” value was -0.0056% (inactive).
In the case of `Cc1cccc2sc3nncn3c12`, the “fluorescence, % of fluorescent control” value was 0.412% (inactive).
In the case of `CC#Cc1cc(C)nc(Nc2ccccc2)n1`, the “fluorescence, % of fluorescent control” value was -0.191% (inactive).
For `CCOc1cc(OP(=S)(OC)OC)nc(CC)n1`, the “fluorescence, % of fluorescent control” value was -0.0013% (inactive).
For `BrCc1ccc(Br)cc1`, the “fluorescence, % of fluorescent control” value was 0.0368% (inactive).
In the case of `S=C=S`, the outcome was “inactive”.
For `CN(C)C(=O)Oc1cc(OC(=O)N(C)C)cc(C(O)CNC(C)(C)C)c1` (stereo not given), the fluorescence, % of fluorescent control was 0.0484% [at 18.6 µM] (inactive).
In the case of `CCOC(=O)COc1ccc(Cl)cc1Cl`, the “fluorescence, % of fluorescent control” value was -0.047% (inactive).
For `CNC(=O)NC(O)C(Cl)(Cl)Cl` (stereo not given), the “fluorescence, % of fluorescent control” value was -0.154% [at 46 µM] (inactive).
With `Oc1ccc(Cc2ccc(O)cc2)cc1` the “fluorescence, % of fluorescent control” value was 0.0068% (inactive).
With `COC(=O)[C@@H](N)CCCN/C(N)=N/[N+](=O)[O-]` the “fluorescence, % of fluorescent control” value was -0.0538% [at 46 µM] (inactive).
In the case of `O=[N+]([O-])c1cccc(CCl)c1`, the “fluorescence, % of fluorescent control” value was -0.148% [at 95.7 µM] (inactive).
For `C/C=C/CC#N`, the “fluorescence, % of fluorescent control” value was 0.0416% [at 95.7 µM] (inactive).
With `CCCCCCC1CCOC1=O` (stereo not given) the “fluorescence, % of fluorescent control” value was 0.0897% (inactive).
With `CC(C)(O)C(Cl)(Cl)Cl` the “fluorescence, % of fluorescent control” value was 0.063% [at 46 µM] (inactive).
In the case of `CCNc1nc(NCC)nc(SC)n1`, the “fluorescence, % of fluorescent control” value was -0.0294% (inactive).
For `O=C(NC(O)C(Cl)(Cl)Cl)NC(O)C(Cl)(Cl)Cl` (stereo not given), the “fluorescence, % of fluorescent control” value was 0.06% [at 46 µM] (inactive).
In the case of `CCc1cc(OC)c(C[C@H](C)N)cc1OC`, the “fluorescence, % of fluorescent control” value was 0.0044% [at 95.7 µM] (inactive).
With `CCOC(=O)C(SP(=S)(OC)OC)c1ccccc1` (stereo not given) the “fluorescence, % of fluorescent control” value was -0.137% (inactive).
With `COc1ccc2c(C(=O)c3ccc(Cl)cc3)c(C)n(CC(=O)O)c2c1` the “fluorescence, % of fluorescent control” value was -0.0544% [at 46 µM] (inactive).
In the case of `O=P(O)(O)c1ccccc1`, the “fluorescence, % of fluorescent control” value was 0.0272% (inactive).
With `CCOC(=O)N(C)N=O` the “fluorescence, % of fluorescent control” value was -0.0182% (inactive).

— PubChem BioAssay (Tox21)
On the % scale 0 is the no-effect control and ±100 the full control effect.
